Laboratory results taken from PubChem BioAssay AID588511 (Johns Hopkins Ion Channel Center, 2011).
The whole screen tested about 310,000 compounds, of which about 3,600 (1.2%) were called active.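 The calls were made as follows: active = ratio plate-corrected score three or more library SD toward inhibition, starting fluorescence score within five deviations; inactive = the rest.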 Many of the other results were omitted from the sample, so actives are more common in it than they were.

target: Anoctamin-1 (Mus musculus) (UniProt Q8BHY3); assay: blockers of mouse ANO1 Ca-activated Cl channel – cell-based, HTS, primary screen (AID 588511); conditions: HEK293 TMEM16A/YFP iodide influx fluorescence, ionomycin; at 10 µM;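 as to normalized B-score (activity score, 25-100; higher = stronger inhibition): score derived from kinetic fluorescence span divided by baseline fluorescence per well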
Sequence (Q8BHY3 whole entry, looked up): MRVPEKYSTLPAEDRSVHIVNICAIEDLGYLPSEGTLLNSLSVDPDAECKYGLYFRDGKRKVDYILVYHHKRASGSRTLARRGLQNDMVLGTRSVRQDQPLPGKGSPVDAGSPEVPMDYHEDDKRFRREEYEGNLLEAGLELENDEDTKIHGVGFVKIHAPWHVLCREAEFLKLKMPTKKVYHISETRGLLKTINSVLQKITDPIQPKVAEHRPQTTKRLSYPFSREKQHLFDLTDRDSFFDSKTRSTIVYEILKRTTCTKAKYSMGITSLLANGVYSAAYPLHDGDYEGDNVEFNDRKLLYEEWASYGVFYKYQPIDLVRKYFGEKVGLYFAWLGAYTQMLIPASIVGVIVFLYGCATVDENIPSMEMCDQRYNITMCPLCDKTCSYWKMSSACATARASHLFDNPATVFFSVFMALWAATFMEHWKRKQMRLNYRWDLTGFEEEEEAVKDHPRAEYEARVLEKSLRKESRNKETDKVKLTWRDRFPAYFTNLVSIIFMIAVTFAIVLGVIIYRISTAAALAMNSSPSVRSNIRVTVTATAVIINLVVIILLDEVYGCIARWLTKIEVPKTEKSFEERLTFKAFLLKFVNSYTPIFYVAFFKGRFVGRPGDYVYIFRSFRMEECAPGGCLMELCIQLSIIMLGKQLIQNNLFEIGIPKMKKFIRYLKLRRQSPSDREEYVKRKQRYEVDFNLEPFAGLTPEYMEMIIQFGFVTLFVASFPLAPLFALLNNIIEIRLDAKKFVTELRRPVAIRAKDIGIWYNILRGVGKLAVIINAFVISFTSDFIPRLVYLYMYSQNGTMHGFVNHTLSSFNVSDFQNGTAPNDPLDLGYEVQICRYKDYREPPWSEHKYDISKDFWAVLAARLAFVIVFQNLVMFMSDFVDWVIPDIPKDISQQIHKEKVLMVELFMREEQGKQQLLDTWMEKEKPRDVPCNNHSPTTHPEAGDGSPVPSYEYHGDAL

Structure (SMILES) | normalized B-score (activity score, 25-100; higher = stronger inhibition)
CC(C)COc1ccc(C(=O)OCC(=O)NCCC2=CCCCC2)cc1 | inactive
C/C(=N\NS(=O)(=O)c1ccc(Cl)cc1)c1ccc(NC(=O)c2ccco2)cc1 | inactive
COc1ccc(N2C(=O)C(CC(=O)Nc3ccc(F)cc3)N(CCc3cccs3)C2=O)cc1 (centres undefined) | inactive
CNC(=O)c1[nH]cnc1C(=O)N[C@@H](CC(C)C)C(=O)OC(C)(C)C | inactive
C=CCOc1ccc(/C=C/C(=O)OC(C)C(=O)Nc2ccc(NC(C)=O)cc2)cc1 (centres undefined) | inactive
Cc1c(CN2CC[C@@H](N3CCN(c4ccccn4)CC3)[C@H](O)C2)[nH]c2ccc(F)cc12 | inactive
O=C(O)c1ccc(NC(=O)C2CCCCC2)cc1 | 100 (active)
O=C(N/N=C/c1cc(Cl)cc([N+](=O)[O-])c1O)C(O)(c1ccccc1)c1ccccc1 | 100 (active)
CCCOc1ccc(C2=CSC3=NCCN23)cc1Cl | inactive
C=C(C)c1cccc(C(C)(C)NC(=O)N2CCN(c3ncccn3)CC2)c1 | inactive
CCOC(=O)C1CCN(Cc2nnc(-c3cccc(Br)c3)o2)CC1 | inactive
O=c1cc(C(F)(F)F)[nH]c(=O)n1C1CCCCC1 | 25 (active)
COc1ccc(CCC(=O)c2ccc(OC)cc2)cc1 | 100 (active)
CCn1c(=O)c(C(=O)NCc2ccc3c(c2)OCO3)c(O)c2ccccc21 | inactive
Cc1nc(C)c(-c2csc(NCCc3ccccc3)n2)s1 | 100 (active)
CCOC(=O)c1cc(=O)c2ccc(OCc3ccccc3)cc2o1 | inactive
Cc1cc2c(cc1C)N(Cc1ccccc1)C1=NCCCN12 | inactive
CCN1CCN(c2cc3nc(C)n(Cc4ccccc4)c(=O)c3cc2NC(=O)c2ccccc2F)CC1 | inactive
CC(C)C[C@H](NC(=O)C1CC(=O)N(c2ccc3c(c2)OCCO3)C1)C(=O)NC1CCCC1 (some centres undefined) | inactive
O=C(N/N=C/c1cccc2cccnc12)[C@H]1C[C@@H]1c1ccccc1 | inactive
CC(=O)Nc1ccc(NC(=O)[C@@H](NC(=O)c2cccc(C)c2)C(C)C)cc1 | inactive
CCCCn1c(SCc2ncc(-c3ccccc3)o2)nc2cc(S(N)(=O)=O)ccc21 | 25 (active)
O=C(CSc1nnc(-c2cccnc2)n1Cc1ccco1)c1ccc(Cl)c(Cl)c1 | inactive
CC(=O)NC1C(Oc2ccc(C=O)cc2)OC(COC(C)=O)C(OC(C)=O)C1OC(C)=O (centres undefined) | inactive
CN1C(CC(=O)Nc2ccc(Br)cc2)c2ccccc2CC1(C)C (centres undefined) | inactive
CCc1nc(C)ccc1OCC(=O)N(CC)CC | inactive
COc1ccc(F)cc1C(=O)C1CCCN(C(=O)CCc2ccccn2)C1 (centres undefined) | inactive

Structure (SMILES) | normalized B-score (activity score, 25-100; higher = stronger inhibition)
CC(Oc1ccc(Cl)cc1)c1ccnn1S(C)(=O)=O (centres undefined) | inactive
CC1=CC2=NC(=O)/C(=C/c3coc4ccccc4c3=O)C(=N)N2O1 | inactive
Cc1cccc2c1cnn2C(=O)CCC(=O)NC1CCCCC1 | inactive
O=C(N/N=C/c1cc(Br)c(O)c([N+](=O)[O-])c1)C(O)(c1ccccc1)c1ccccc1 | inactive
O=C(Cc1ccccn1)c1ccc(O)cc1O | inactive
NS(=O)(=O)c1ccc(N=Cc2ccc(Br)s2)cc1 | inactive
CCCCC(=O)NNC(=S)NC(=O)C(c1ccccc1)c1ccccc1 | 25 (active)
c1ccc2c(c1)C(=NC1CCCCC1)NC2=NC1CCCCC1 | inactive
COc1ccc(C(=O)CCc2ccccc2O)c(OC)c1 | inactive
COc1cc(CC(=O)Nc2nc(-c3ccc(F)c(F)c3)cs2)cc(OC)c1OC | 25 (active)
Nc1ccc(C(=O)OCC(=O)NC2CCS(=O)(=O)C2)cc1[N+](=O)[O-] (centres undefined) | inactive
CCOC(=O)C1CCN(C(=O)C2CCCN(S(=O)(=O)c3ccc(OC)c(Cl)c3)C2)CC1 (centres undefined) | inactive
CCOC(=O)C1=C(CN2CCc3ccccc32)NC(=O)NC1c1cccc([N+](=O)[O-])c1 (centres undefined) | 25 (active)
Cc1cn(C2OC[C@@H](O)[C@@H]2CO)c(=O)[nH]c1=O (some centres undefined) | inactive
CCc1cc2c(NC3CCCC3)ncnc2s1 | inactive
CCN1CCN(C(=O)C2CCN(S(=O)(=O)c3cc(Cl)ccc3Cl)CC2)CC1 | inactive
CCCNC(=O)c1onc(CSc2ccc(F)cc2)c1C(=O)NC(C)C | inactive
Cc1ccc(OCc2nc3ccccc3n2C)cc1 | inactive
COc1cc(N2C(=O)CC3(CCCC3)CC2=O)cc(OC)c1OC | inactive
COc1ccc(CCNC(=O)c2nnc(CS(=O)(=O)c3ccccc3)o2)cc1OC | inactive
COc1ccc(-c2csc(NC(=O)COC(=O)c3ccc(Br)o3)n2)cc1 | inactive
CCOC(=O)C1=C(CN2CCCCCC2)NC(=O)NC1c1cccc([N+](=O)[O-])c1 (centres undefined) | inactive
CCN(CC)S(=O)(=O)c1ccc(N(C)Cc2ccc(C(F)(F)F)cc2)nc1 | 100 (active)
Fc1ccc2[nH]c3c(N4CCSCC4)ncnc3c2c1 | 100 (active)
CN(C)/C=N/c1cc(=O)n(C)c(=O)n1CC1CC1 | inactive
CN(C)C(=O)CCC(=O)N1CCCCC1C(=O)Nc1ccc(Oc2ccccc2F)cc1 (centres undefined) | inactive
Cc1ccc(C)c(N2CCN(C(=O)CCCCn3c(=O)[nH]c4ccccc4c3=O)CC2)c1 | 25 (active)
